Bioassay records (PubChem)
CRFR2-BP ag: agonists of human CRF-binding protein/CRF-R2 receptor complex; HEK293 CRF-R2/CRF-BP, calcium dye fluorescence (FLIPR); percent of saturating CRF peptide response; activation, % at 13.2 µM; 0.46% of 350,000 active; AID 588473;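 active = activation of at least 50%, plus an integration ratio under a set limit after plate pattern correction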
cardiac RTF act: cardiac RTF calcium sensitization | IANBD-labeled TnC RTF fluorescence at EC20 calcium; 0% EC20 calcium, 100% full calcium | activation, % at 7.2 µM | P19429+P45379 | 0.24% of 340,000 active;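 active = activation above the mean over all tested compounds plus 3 SD, cut at about 30% in these data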;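 also: rise in fluorescence read as greater calcium sensitivity of cardiac thin filaments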
Cardiac RTF inh: cardiac RTF calcium desensitization. P19429+P45379. inhibition, % at 7.15 µM. 0.12% of 340,000 active. IANBD-labeled cardiac RTF, Ca2+ fluorescence;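 active = inhibition above the mean inhibition of all tested compounds plus 3 SD, cut at about 17% in these data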;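 also: assay run at fixed EC70 calcium of 1.6 mM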
CRFR2-BP antag: CRF-BP/CRF-R2 complex antagonism. inhibition, % at 11.8 µM. 0.59% of 350,000 active. HEK293 CRF-R2/CRF-BP, CRF-induced calcium fluorescence;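 active = inhibition of the ligand-induced calcium signal above about 50% at the single tested concentration, limit read from the data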
A number is an active result; . = inactive; / = no result given. Compounds with a hit are over-represented: about 1.3% of the library has one in this group of screens.

SMILES	CRFR2-BP ag	cardiac RTF act	Cardiac RTF inh	CRFR2-BP antag
N#Cc1cccc(NC(=O)Nc2cccs2)c1	.	.	.	108
Cc1cc(Br)ccc1NC(=O)CN(C)C(=O)CSCc1ccccc1	.	.	.	.
Nc1nnc(SCc2ccccc2Cl)s1	.	.	.	.
Cc1cc(NC(=O)Nc2ccccc2F)ccc1Br	.	.	.	.
O=C1Nc2ccccc2N(O)N1c1cc(-c2cccc(Cl)c2)no1	.	.	.	50.1
COCCN(C(=O)c1ccc2c(c1)S(=O)(=O)N=C1CCCCCN12)c1c(N)n(CC(C)C)c(=O)[nH]c1=O	.	.	.	.
O=C(c1ccccc1)c1cccs1	.	.	.	.
COc1ccc(OC)c(NC(=O)CSc2ncnc3c2cnn3-c2ccccc2Cl)c1	.	.	.	56
CCOC(=O)c1c(NC(=O)c2nn(CC)cc2Br)c(C#N)nn1-c1ccccc1	.	.	.	.
COc1cc(/C=C2/C(=O)NN(c3cccc(C)c3)C2=O)cc([N+](=O)[O-])c1O	.	.	.	.
Clc1ccc(C#Cc2cccnc2)cc1	.	.	.	.
CCCn1cc(S(=O)(=O)c2ccc(OC)cc2)c(=O)c2cc(OCC)ccc21	.	.	.	.
Oc1ccc2nnc3c(Br)cnn3c2c1	146	84	.	.
CCOc1ccc(NS(=O)(=O)c2ccc(C(=O)NCC3(N4CCCCC4)CCCCC3)cc2)cc1	61.9	.	.	.
CCc1ccc(S(=O)(=O)NCC2(N3CCOCC3)CCCCC2)cc1	54	.	.	.
COc1ccccc1CN1CCCC(C(=O)N(C)Cc2ccccc2)C1 (stereo not given)	.	.	.	55
Cc1ccnc(NC(=O)c2cccc(S(=O)(=O)N3CCCC3)c2)c1	.	.	.	73
CCCN1C(=O)/C(=C/C=C2\N(CC)c3ccccc3C2(C)C)SC1=S	169.5	52.0	.	.
O=C1CCc2cc(Br)ccc2O1	.	.	.	.
O=C(CN1C(=O)NC2(CCCCCC2)C1=O)NCCc1ccc(F)cc1	.	.	.	.
COCC(=O)N(C)[C@H]1C[C@H]2c3cc(N4CCN(C)CC4)ccc3CCN2C(=O)[C@H]1[C@H](C)O	.	.	.	111.1
CCCN1C(=O)/C(=C\C=C2/Sc3ccccc3N2CCO)SC1=S	.	.	.	.
Cn1cnnc1SCC(=O)NC1CCCC1	.	.	.	.
COc1ccc(/C(O)=C2/C(=O)C(=O)N(CCN(C)C)C2c2cccnc2)cc1C (stereo not given)	94	.	.	.
O=C(O)c1ccccc1NC(=O)c1ccccc1Nc1ccccc1	.	.	.	52
SMILES	CRFR2-BP ag	cardiac RTF act	Cardiac RTF inh	CRFR2-BP antag
O=C(O)c1ccc(-c2nc(-c3ccc(Cl)cc3)cs2)cc1	.	.	.	53.3
Cc1ccc2oc(=O)c(/C=C(\O)c3sc(C)nc3C)nc2c1	123	.	.	.
Nc1c(C(=O)c2ccc(Cl)cc2)sc2nsc(SCCN3CCOCC3)c12	91.6	32.5	.	.
Cc1ccc(Nc2nc(-c3c(C)nc4ccccn34)cs2)cc1	.	.	.	66
Cc1cccc(N2CC(O)(c3cccs3)[N+]3=C2CCCC3)c1 (stereo not given)	.	.	.	94
O=c1[nH]c(C2CCN(S(=O)(=O)c3ccc(C(F)(F)F)cc3)CC2)nc2c1nnn2Cc1ccccc1	.	.	.	.
O=c1c([N+](=O)[O-])cn(Cc2ccccc2)c(=O)n1Cc1ccccc1	56	.	.	.
Cc1c(NC(=O)CN2C(=O)NC3(CCCCC3)C2=O)c(=O)n(-c2ccccc2)n1C	.	.	.	.
COc1cccc2sc(Nc3nnc(-c4ccccc4Cl)o3)nc12	77	.	.	.
O=C1c2ccccc2CN1Cc1ccccc1	.	.	.	.
Nc1nnc(SCc2cc3c(cc2Cl)OCO3)s1	.	.	.	59
Cc1nnc(C)n1/N=C/c1ccccc1	.	.	.	.
Cc1ncc(CO)c2cc(C(=O)Nc3ccccc3Cl)c(=Nc3cccc(C(N)=O)c3)oc12	.	.	.	.
N=C1/C(=C/c2coc3ccccc3c2=O)C(=O)N=C2SC(c3ccco3)=NN12	168	/	/	.
Cc1cccc(NC(=O)CN2C(=O)S/C(=C\c3ccc(O)c([N+](=O)[O-])c3)C2=O)c1	.	.	.	.
CC(NS(=O)(=O)c1ccc(OCC(=O)NCc2ccccn2)cc1)c1ccccc1 (stereo not given)	.	.	.	.
CCCCc1nnc2c(N(C)S(=O)(=O)c3ccccc3)nc3ccccc3n12	.	.	.	59
O=S(=O)(c1cccc2nsnc12)N1CCCC1	.	.	.	.
C/C(=N\NC(=O)c1ccncc1)c1cc2ccccc2oc1=O	.	.	.	.
